Assay results as given in the supplement of paper PMC8728848.
The entries come from a sample that favours the strongest signals as a whole.

Tests used:
Assay in all cases: glycan array binding signal (z-score within array); higher = stronger binding
Conditions in all cases: glycan notation: IUPAC condensed, linker removed
[1] = target: Fuc(a1-2)Gal(b1-3)GlcNAc(b1-2)Man(a1-3)[Fuc(a1-2)Gal(b1-3)GlcNAc(b1-2)Man(a1-6)]Man(b1-4)GlcNAc(b1-4)GlcNAc
Summary of the method: (§1)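 The binding signal is a Z-score computed within each array and averaged over linkers. Arrays of the same protein sequence at different concentrations or buffers were also averaged together. Data originate from 3228 arrays in the Consortium for Functional Glycomics database, kept only where the protein sequence was available.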

Fuc(a1-2)Gal(b1-4)Glc = target: Fuc(a1-2)Gal(b1-4)Glc
Summary of the method: as §1

Fuc(a1-2)Gal(b1-4)Glc6S = target: Fuc(a1-2)Gal(b1-4)Glc6S
Summary of the method: as §1

Fuc(a1-2)Gal6S(b1-4)Glc = target: Fuc(a1-2)Gal6S(b1-4)Glc
Summary of the method: as §1

[2] = target: Fuc(a1-2)[Gal(a1-3)]Gal(b1-4)GlcNAc(b1-3)[Fuc(a1-2)[Gal(a1-3)]Gal(b1-4)GlcNAc(b1-6)]GalNAc
Summary of the method: as §1

[3] = target: Fuc(a1-2)[Gal(a1-3)]Gal(b1-4)GlcNAc(b1-6)GalNAc
Summary of the method: as §1

[4] = target: Fuc(a1-2)[GalNAc(a1-3)]Gal(b1-3)GalNAc(b1-3)Gal(a1-4)Gal(b1-4)Glc
Summary of the method: as §1

[5] = target: Fuc(a1-2)[GalNAc(a1-3)]Gal(b1-4)GlcNAc(b1-2)Man(a1-3)[Fuc(a1-2)[GalNAc(a1-3)]Gal(b1-4)GlcNAc(b1-2)Man(a1-6)]Man(b1-4)GlcNAc(b1-4)[Fuc(a1-6)]GlcNAc
Summary of the method: as §1

[6] = target: Fuc(a1-2)[GalNAc(a1-3)]Gal(b1-4)GlcNAc(b1-3)Gal(b1-4)GlcNAc
Summary of the method: as §1

[7] = target: Fuc(a1-2)[GalNAc(a1-3)]Gal(b1-4)GlcNAc(b1-3)Gal(b1-4)GlcNAc(b1-3)Gal(b1-4)GlcNAc
Summary of the method: as §1

[8] = target: Fuc(a1-2)[GalNAc(a1-3)]Gal(b1-4)GlcNAc(b1-6)GalNAc
Summary of the method: as §1

[9] = target: Fuc(a1-2)[GalNAc(a1-4)]Gal(b1-4)GlcNAc
Summary of the method: as §1

[10] = target: Fuc(a1-3)[Gal(b1-4)]GlcNAc(b1-2)Man
Summary of the method: as §1

[11] = target: Fuc(a1-3)[Gal(b1-4)]GlcNAc(b1-3)Gal(b1-4)[Fuc(a1-3)]GlcNAc(b1-3)Gal(b1-4)[Fuc(a1-3)]GlcNAc
Summary of the method: as §1

[12] = target: Fuc(a1-3)[Gal(b1-4)]GlcNAc6S
Summary of the method: as §1

Gal(a1-6)Glc = target: Gal(a1-6)Glc
Summary of the method: as §1

Gal(b1-3)GalNAc = target: Gal(b1-3)GalNAc
Summary of the method: as §1

[13] = target: Gal(b1-3)GlcNAc(b1-2)[Gal(b1-3)GlcNAc(b1-6)]Man(a1-6)[Gal(b1-3)GlcNAc(b1-2)Man(a1-3)]Man(b1-4)GlcNAc(b1-4)GlcNAc
Summary of the method: as §1

[14] = target: Gal(b1-3)GlcNAc(b1-3)Gal(b1-4)Glc
Summary of the method: as §1

[15] = target: Gal(b1-3)GlcNAc(b1-3)Gal(b1-4)GlcNAc(b1-2)[Gal(b1-3)GlcNAc(b1-3)Gal(b1-4)GlcNAc(b1-6)]Man(a1-6)[Gal(b1-3)GlcNAc(b1-3)Gal(b1-4)GlcNAc(b1-2)Man(a1-3)]Man(b1-4)GlcNAc(b1-4)[Fuc(a1-6)]GlcNAc
Summary of the method: as §1

[16] = target: Gal(b1-3)GlcNAc(b1-6)GalNAc
Summary of the method: as §1

[17] = target: Gal(b1-3)[Neu5Ac(b2-6)]GalNAc
Summary of the method: as §1

[18] = target: Gal(b1-4)GlcNAc(b1-2)Man(a1-3)[Gal(b1-4)GlcNAc(b1-2)Man(a1-6)][GlcNAc(b1-4)]Man(b1-4)GlcNAc(b1-4)[Fuc(a1-6)]GlcNAc
Summary of the method: as §1

[19] = target: Gal(b1-4)GlcNAc(b1-2)Man(a1-6)[GlcNAc(b1-2)Man(a1-3)]Man(b1-4)GlcNAc(b1-4)GlcNAc
Summary of the method: as §1

[20] = target: Gal(b1-4)GlcNAc(b1-2)Man(a1-6)[Man(a1-3)]Man(b1-4)GlcNAc(b1-4)GlcNAc
Summary of the method: as §1

[21] = target: Gal(b1-4)GlcNAc(b1-2)[Gal(b1-4)GlcNAc(b1-4)]Man(a1-3)[Gal(b1-4)GlcNAc(b1-2)[Gal(b1-4)GlcNAc(b1-6)]Man(a1-6)]Man(b1-4)GlcNAc(b1-4)GlcNAc
Summary of the method: as §1

[22] = target: Gal(b1-4)GlcNAc(b1-3)Gal(b1-3)GlcNAc
Summary of the method: as §1

[23] = target: Gal(b1-4)GlcNAc(b1-3)Gal(b1-4)GlcNAc(b1-3)Gal(b1-4)GlcNAc(b1-2)Man(a1-3)[Gal(b1-4)GlcNAc(b1-3)Gal(b1-4)GlcNAc(b1-3)Gal(b1-4)GlcNAc(b1-2)Man(a1-6)]Man(b1-4)GlcNAc(b1-4)GlcNAc
Summary of the method: as §1

[24] = target: Gal(b1-4)GlcNAc(b1-6)GalNAc
Summary of the method: as §1

B1: GS13686A-pdi-553-26-553 (Parabacteroides distasonis) (protein)
chain: NENPDKPTDDVNYNMNEPRLASTLRGGLIIEGNVEQRLKPLQIDFYSQMTVDGGGWGTKNYIQDDEWNNLVWEEYLKQIASINIVIRSLTEKDKDAYANTIAFARIWRVYVHTLAADKFGPMPFPAYEIVEANPPYKSLKDIYDEYFRELDAAINGFNDSAQPIFSDAGIDLIYKNDVSKWKRFANSLRLRLAVRLTEVDQEKCIAEANAAISSPAGLISDKADNAYMPPKADGSWGQDYNYTMFQITWSGPICMSKSVEKLVTNIGGVAWPQGVVNQTSGVAVSSVHPEKVDPRAPKIFQPGIENGDWKGLVYGPKAEEANTGIYQSKQCAELGFIIKDGYPYKSRPYDLFLSEEVHFLKAELYARGFIAGDAKSEYEAGVRASFATWGVTSEVDDYLTSTEKNEAGTSARYDDQQGAGNTALEKIITQKYIAGIPDLAQEGWNDKRRLNLPRLDVAVYRDQAVYNNNDKDILKSANFIKRMRYPTKESLINATEYEKGKSMLGGKGDIVSTPLWWDKNSNYCTSSK
glycan array binding signal (z-score) [1]: 0.144
glycan array binding signal (z-score) (Fuc(a1-2)Gal(b1-4)Glc): -0.076
glycan array binding signal (z-score) (Fuc(a1-2)Gal(b1-4)Glc6S): 0.03
glycan array binding signal (z-score) (Fuc(a1-2)Gal6S(b1-4)Glc): -0.226
glycan array binding signal (z-score) [2]: 0.003
glycan array binding signal (z-score) [3]: 0.081
glycan array binding signal (z-score) [4]: -0.124
glycan array binding signal (z-score) [5]: 0.023
glycan array binding signal (z-score) [6]: 0.224
glycan array binding signal (z-score) [7]: 0.041
glycan array binding signal (z-score) [8]: -0.281
glycan array binding signal (z-score) [9]: 1.95
glycan array binding signal (z-score) [10]: -0.253
glycan array binding signal (z-score) [11]: -0.035
glycan array binding signal (z-score) [12]: -0.276
glycan array binding signal (z-score) (Gal(a1-6)Glc): 0.108
glycan array binding signal (z-score) (Gal(b1-3)GalNAc): 0.011
glycan array binding signal (z-score) [13]: 0.046
glycan array binding signal (z-score) [14]: -0.082
glycan array binding signal (z-score) [15]: 1.83
glycan array binding signal (z-score) [16]: 1.97
glycan array binding signal (z-score) [17]: 1.03
glycan array binding signal (z-score) [18]: 1.35
glycan array binding signal (z-score) [19]: 0.027
glycan array binding signal (z-score) [20]: -0.04
glycan array binding signal (z-score) [21]: 2.01
glycan array binding signal (z-score) [22]: -0.133
glycan array binding signal (z-score) [23]: 0.45
glycan array binding signal (z-score) [24]: -0.056
